Assay outcomes deposited in PubChem BioAssay by several laboratories.
ADAM17 inh: inhibitors of human ADAM17; P78536; recombinant ADAM17, EDANS/DABCYL FRET peptide cleavage; inhibition, % at 6.95 µM; 370,000 compounds, 0.83% hits; AID 720648;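 active = inhibition above the mean of compounds lying between control limits plus 3 SD, set per campaign, cut at about 8.5% in these data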
Target sequence (P78536 215-824 limits assumed): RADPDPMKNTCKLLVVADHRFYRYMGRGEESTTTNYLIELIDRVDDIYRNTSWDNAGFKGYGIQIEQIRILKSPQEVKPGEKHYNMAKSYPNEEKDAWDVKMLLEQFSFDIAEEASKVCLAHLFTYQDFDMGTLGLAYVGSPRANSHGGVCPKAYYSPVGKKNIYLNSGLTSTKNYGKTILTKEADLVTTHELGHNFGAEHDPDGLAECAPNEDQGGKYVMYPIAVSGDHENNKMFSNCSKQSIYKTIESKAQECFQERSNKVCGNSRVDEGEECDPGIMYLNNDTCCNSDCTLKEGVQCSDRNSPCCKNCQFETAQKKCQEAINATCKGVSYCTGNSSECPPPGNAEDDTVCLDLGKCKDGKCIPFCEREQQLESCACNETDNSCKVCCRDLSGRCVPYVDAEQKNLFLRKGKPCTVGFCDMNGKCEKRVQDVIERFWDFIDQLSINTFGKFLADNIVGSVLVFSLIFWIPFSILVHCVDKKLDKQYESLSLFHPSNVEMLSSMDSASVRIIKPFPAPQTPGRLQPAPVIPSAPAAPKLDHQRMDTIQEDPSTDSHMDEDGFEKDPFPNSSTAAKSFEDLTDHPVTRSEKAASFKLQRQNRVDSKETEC
AHR activator: human AHR activation; P35869; AHR-responsive luciferase reporter cells, luminescence; activation, % at 5 µM; 320,000 compounds, 2.5% hits; in the data active = activation above about 47%
GRIN3A LBD mod: modulators (binders) of human NR3A ligand-binding domain; NR3A LBD differential scanning fluorimetry, Tm shift; 0% = protein alone, 100% = glycine-bound protein; Tm shift relative to glycine control, % at 25 µM; AID 1259313; 340,000 compounds, 2.5% hits;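 active = melting temperature shift of at least 10% of the positive control shift, at one fixed dose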
ADAM10 inh: ADAM10 inhibition, QFRET primary screen; O14672; recombinant ADAM10, EDANS/DABCYL FRET peptide cleavage, 3 h; inhibition, % at 7 µM; 370,000 compounds, 0.62% hits;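 active = inhibition above a per-campaign cutoff equal to the mean of compounds falling between control-based bounds plus 3 SD, cut at about 20% in these data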
proKLK7 act: proKLK7 (human) activation, primary screen. activation, % at 7 µM. purified proKLK7, EDANS-DABCYL substrate fluorescence; 100% is mature enzyme control, 0% vehicle. 370,000 compounds, 0.9% hits. P49862;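 active = activation above the mean of all tested compounds plus 3 SD, computed per campaign excluding outliers beyond control limits, cut at about 13% in these data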
rCAG RNA binder: r(CAG) repeat RNA binding; 370,000 compounds, 1.3% hits; TO-PRO-1 dye displacement fluorescence; AID 651821; inhibition, % at 3 µM;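 active = inhibition above the plate cutoff, the mean of all test compounds on that plate plus 3 SD, cut at about 35% in these data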;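 note: higher means more dye released from RNA so lower well fluorescence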
Large screens that a line does not name were inactive. This is a sample that favours compounds with a hit; in the whole collection about 7% have one here.

CC(=O)c1ccc(OCCCC(=O)Nc2ccc(C)c(S(=O)(=O)N3CCCCC3)c2)cc1	none (no result: AHR activator)
COC(=O)C1=C(C)N(C)C(=NCc2cccc(C(F)(F)F)c2)NC1c1ccccc1 (configuration not stated)	none (no result: AHR activator, GRIN3A LBD mod)
CCOc1ccc(NC(=O)CCS(=O)(=O)c2ccc(C)cc2)cc1	none
C=CC[C@@]1(c2ccc(Br)cc2OC)Oc2ccccc2-c2nccnc21	none (no result: AHR activator, GRIN3A LBD mod)
Cc1ccc(S(=O)(=O)Nc2nc3ccccc3nc2NCC2CCCO2)cc1C (configuration not stated)	rCAG RNA binder 42
O=C(N/N=C/c1ccco1)c1cc(-c2cccc(Br)c2)nc2ccccc12	AHR activator 50, GRIN3A LBD mod 12
CCOC(=O)c1[nH]c2ccc(Cl)cc2c1NC(=O)/C=C/c1ccc2c(c1)OCO2	GRIN3A LBD mod 22
NS(=O)(=O)c1ccc(NC(=O)CSc2nnc(-c3ccc(O)cc3)o2)cc1	GRIN3A LBD mod 26.2
NC(=O)c1c(N)[nH]c(C(=O)c2ccccc2)c1-c1ccccc1	none (no result: AHR activator, GRIN3A LBD mod)
Cc1nc(SCC(=O)Nc2ccccc2)c2oc3ccccc3c2n1	none
COC(=O)[C@]12C[C@H](CC(=O)N3CCC(c4ccccc4)CC3)C(=O)N(CCc3ccc(OC)c(OC)c3)C1=C[C@H](C(C)C)O[C@@H]2C1CC1	none (no result: AHR activator, GRIN3A LBD mod)
Cc1nnc(-c2cccc(Br)c2)c2cn(-c3ccc(Br)cc3)nc12	AHR activator 89
CC(=O)N1CCOc2ccc(S(=O)(=O)N3CCC(C(=O)NCc4ccc(Cl)cc4)CC3)cc21	none (no result: AHR activator, GRIN3A LBD mod)
CCN(CC)c1ccc(/C=N/NS(=O)(=O)c2cccc([N+](=O)[O-])c2)cc1	none
O=C(c1ccccc1)n1ccc2ccc(-c3ccc4ccn(Cc5ccccc5)c4c3)cc21	none (no result: AHR activator, GRIN3A LBD mod)
COc1ccc(CC(N)c2csc(NC(=O)Nc3ccccc3C(C)(C)C)n2)cc1 (configuration not stated)	none (no result: AHR activator, GRIN3A LBD mod)
COc1c(Br)cc([N+](=O)[O-])c(OC)c1C(=O)NC(=O)Nc1cc(Cl)cc(Cl)c1	GRIN3A LBD mod 13.1
COc1ccc(C(=O)COc2ccc(NC(C)=O)cc2)cc1	GRIN3A LBD mod 12.8
COc1cc2c3nnc(-c4ccc(F)cc4)c-3cn(Cc3ccccc3)c2cc1OC	proKLK7 act 29
O=C(Nc1ccc(NC(=O)C2CCCCC2)cn1)c1ccco1	GRIN3A LBD mod 16
Cc1c(C(=O)NC(C)c2ccc(-n3ccnc3)cc2)cccc1[N+](=O)[O-] (configuration not stated)	AHR activator 61
Cc1cccc(N2CCN(S(=O)(=O)c3ccc4c(c3)NC(=O)C(C)S4)CC2)c1C (configuration not stated)	none
CC(C)[C@@H]1OC(=O)[C@@H]2CCCN2C(=O)[C@H](C)OC(=O)[C@H](C)[C@@H](C(C)C)NC(=O)[C@@H]2CCCN2C(=O)[C@H]([C@H](C)Cc2ccccc2)NC(=O)[C@@H]2CCCN2C(=O)[C@@H](C(C)C)N(C)C1=O	none (no result: AHR activator, GRIN3A LBD mod, proKLK7 act, rCAG RNA binder)
N#Cc1ccc(-c2ccco2)nc1SCc1ccccc1	none
CCc1ccc(CNCC(=O)N2CCC3(CC2)OCCO3)s1	none (no result: AHR activator, GRIN3A LBD mod)
Cc1ccc(-c2ccc([C@H]3[C@H]4C=CC[C@@H](C)[C@@H]4C(=O)N3Cc3ccccc3)c(F)c2)cc1	GRIN3A LBD mod 12.9
COc1ccc(/C=N/NC(=O)c2cccs2)c2ccccc12	AHR activator 53
Cc1cccc(Nc2nc(-c3ccccc3)c(C(=O)Nc3cccnc3)s2)c1	AHR activator 51
CCOc1ccc(NS(=O)(=O)c2ccc(C(=O)N(C)CC(=O)Nc3cccc(OC)c3)cc2)cc1	none (no result: AHR activator)
COc1ccc2c(C)cc(SCC(=O)c3ccc4c(c3)OCO4)nc2c1	AHR activator 65.4
O=C(N/N=C1\SCC(=O)N1CCc1ccccc1)c1cccs1	AHR activator 51
N#Cc1c(NC(=S)NC(=O)c2ccccc2)sc2c1CCCC2	GRIN3A LBD mod 12.2
COc1ccccc1NC(=O)c1cccs1	none
O=C(Cc1c[nH]c2ccccc12)Nc1ccc(Nc2cccnc2)c(-c2ccc(OC(F)(F)F)cc2)c1	none (no result: AHR activator, GRIN3A LBD mod)
CC(=O)N1CCC(C(=O)N2c3ccccc3N=C(c3ccc4c(c3)OCO4)C2C(=O)Nc2c(C)cccc2C)CC1 (configuration not stated)	none (no result: AHR activator, GRIN3A LBD mod)
O=C(Cc1cccs1)Nc1ccc(-c2nnc(-c3ccccc3)o2)cc1	GRIN3A LBD mod 28
Cc1cc(C)nc(NC(=O)/C=C/c2ccccc2Cl)c1	none
COc1ccc(/C=C2/C(=O)N(Cc3ccccc3)N=C2C)cc1	none
Nc1c(C(=O)Nc2ccccc2)sc2nc(-c3cccnc3)ccc12	none (no result: GRIN3A LBD mod)
COCCCNC(=O)C[C@@H]1C(=O)N(CCc2ccc(Cl)cc2)C2=CCCCC[C@]21C(=O)OC	none (no result: AHR activator, GRIN3A LBD mod)
Cc1cc(NC(=O)Nc2ccccc2F)ccc1Br	GRIN3A LBD mod 26
O=C(Cc1ccccc1)N/N=C/c1cc(Br)cc(Br)c1O	GRIN3A LBD mod 11.5
O=C(Nc1cccnc1)c1ccc(COc2ccccc2Br)cc1	GRIN3A LBD mod 35.8
CCCCn1c(=N)n(CC(=O)c2ccc(Br)s2)c2ccccc21	AHR activator 52.2
CCCCNC(=O)C1CCCN1C(=O)Nc1cccc(C)c1 (configuration not stated)	none (no result: AHR activator, GRIN3A LBD mod)
CC1C/C(=N/Nc2nc3ccccc3[nH]2)CC(C)(C)C1 (configuration not stated)	AHR activator 89
COC(=O)[C@]12C[C@H](CC(=O)N3CCOCC3)C(=O)N(Cc3ccccc3)C1=C[C@H](C(C)(C)C)O[C@@H]2C	none (no result: AHR activator, GRIN3A LBD mod)
CCCCS(=O)(=O)NCC1CCN(C(=O)C(=O)c2cc3ccccc3o2)CC1	none (no result: AHR activator, GRIN3A LBD mod)
CCc1c(-c2ccccc2Br)ncn1CCc1ccccc1OC	none (no result: AHR activator, GRIN3A LBD mod)
CCC(O)c1cc2c(cc1NC(=O)c1ccc(C)cc1)OCCO2 (configuration not stated)	AHR activator 62.7
CC(=O)N1CCN(c2ccc(N3CCN(C(C)=O)[C@@H](C)C3)c(C)c2)[C@@H](C)C1	none (no result: AHR activator, GRIN3A LBD mod)
OCCN1CCN(c2nc(-c3ccccc3O)nc3ccccc23)CC1	GRIN3A LBD mod 19
NNC(=O)c1ccc(Cn2cc(Br)cn2)o1	none
c1csc(-c2nc3ccccc3[nH]2)c1	none
O=C(/C=C/c1ccccc1[N+](=O)[O-])NCCc1ccc(F)cc1	none
CCCCCCc1ccc(-c2ccc(C#N)cc2)cc1	none (no result: AHR activator, GRIN3A LBD mod)
O=C1Nc2ccccc2S/C1=C\C(=O)N1CCCC1	AHR activator 64 (no result: ADAM17 inh, GRIN3A LBD mod, ADAM10 inh, proKLK7 act, rCAG RNA binder)
CC(C)CNc1cccc2c1S(=O)(=O)N(Cc1cccc(F)c1)[C@@H](C)[C@H](c1ccccc1)O2	none (no result: AHR activator, GRIN3A LBD mod)
COc1ccc(/C=N/NC(=O)c2ccc(NC(=O)c3cccc([N+](=O)[O-])c3)cc2)c(OC)c1	GRIN3A LBD mod 18
CC1CCN(c2nc(-c3cccnc3)nc3scc(-c4ccccc4)c23)CC1	none
O=C(C1=C[C@H](c2csc3ccccc23)C[C@H](OCc2ccc(CO)cc2)O1)N1CCN(Cc2ccc3c(c2)OCO3)CC1	ADAM10 inh 21.5
O=c1c(O)c(-c2ccccc2)oc2cc(O)cc(O)c12	GRIN3A LBD mod 11.0
Nc1cc2c(cc1Br)-c1ccc(F)cc1C2O (configuration not stated)	GRIN3A LBD mod 18 (no result: AHR activator)
